Test [1] in a line: Nuclear factor erythroid 2-related factor 2/antioxidant responsive element (Nrf2/ARE) small molecule agonists: qHTS cell viability counter screen in human keratinocytes (AID 1919968; active = well fitted curve in the direction sought with a large enough effect in the repeat runs; an effect the other way counts as inactive or inconclusive; note: nearly all actives have a fitted effect of over 55% in size; note: potency is the fitted concentration of half-maximal effect). In a few lines:
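Stably transfected HaCaT (KeratinoSens), 1,500/well. Test agents in DMSO were applied for 23 h, 37 C/5% CO2. CellTiter-Fluor was incubated 1 h before the fluorescence read.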

A short description of test [2]: Nuclear factor erythroid 2-related factor 2/antioxidant responsive element (Nrf2/ARE) small molecule agonists: luciferase reporter gene qHTS assay in human keratinocytes (AID 1919969). Note: nearly all actives have a fitted effect of over 35% in size. Note: potency is the fitted concentration of half-maximal effect.
Test [3] concerns the target Gonadotropin-releasing hormone receptor (Homo sapiens) (UniProt P30968). In words: Human gonadotropin-releasing hormone receptor (GnRHR) small molecule agonists, calcium flux assay in GnRHR-HEK293 cells (AID 1920063). Note: nearly all actives have a fitted effect of over 35% in size. In a few lines:
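Stable human GnRHR HEK293 line. 18 h plating, then calcium dye for 1 h at 37 C. Agonist-mode compound addition from DMSO stocks; fluorescence monitored 3 min.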

The target of test [4] is KiSS-1 receptor (Homo sapiens) (UniProt Q969F8). Briefly: Human kisspeptin (KISS1R) small molecule agonists, calcium flux assay in KISS1R-HEK293 cells (AID 1920064; active = well fitted curve in the direction sought with a large enough effect in the repeat runs; an effect the other way counts as inactive or inconclusive). In a few lines:
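After overnight (18 h) culture at 37 C/5% CO2, human KISS1R-HEK293 cells received calcium dye for 1 h, then test compound; emission at 540 nm (excitation 480 nm) was tracked for 3 min.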

Test [5] in a line: G protein-coupled receptor (GPCR) small molecule agonists, calcium flux assay: HEK293 wild type cell line counter screen (AID 1920065). An outline of the steps: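 Following 18 h incubation at 37 C/5% CO2, plates got calcium dye for 1 h; compounds, ATP or DMSO were then pinned in and fluorescence followed kinetically (480/540 nm).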
Test [6] in a line: p53 small molecule agonists, cell-based qHTS assay with human liver microsomes: qHTS cell viability counter screen (AID 1963579). Note: nearly all actives have a fitted effect of over 45% in size. In a few lines: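 Cytotoxicity counter screen: p53RE-bla, 4,000 cells/well; 5 h settle, 37 C/5% CO2; cpd + HLM 0.5 mg/mL + NADPH 0.5 mg/mL (final); 16 h, 37 C; CellTiter-Glo, 30 min RT, luminescence.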
The nature of test [7]: p53 small molecule agonists, cell-based qHTS assay with rat liver microsomes: qHTS cell viability counter screen (AID 1963580). Note: nearly all actives have a fitted effect of over 45% in size. An outline of the steps: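 After the beta-lactamase ratio was read, CellTiter-Glo was added to the same wells and luminescence measured at 30 min; cells had been treated 16 h at 37 C with compounds, rat liver microsomes and NADPH (0.5 mg/mL final each).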

The target of test [8] is 5-hydroxytryptamine receptor 2A (Homo sapiens) (UniProt P28223). In words: 5-hydroxytryptamine receptor 2A (HTR2A) small molecule antagonists, cell-based qHTS assay (AID 1963586). Note: nearly all actives have a fitted effect of over 45% in size. In a few lines: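 CHO cells stably expressing human HTR2A were plated for 18 h at 37 C, then loaded with calcium dye for 1 h. Compounds were preincubated 5 min at room temperature before DOI (4 nM solution) was added. Kinetic fluorescence was read for 3 min.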

The target is the same in test [9]. In words: 5-hydroxytryptamine receptor 2A (HTR2A) small molecule agonists, cell-based qHTS assay (AID 1963587). Note: nearly all actives have a fitted effect of over 30% in size. An outline of the steps: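 CHO cells stably expressing human HTR2A, plated 18 h, loaded with calcium dye 1 h at 37 C. Agonist mode: compounds added and intracellular calcium fluorescence recorded kinetically for 2 min at 1 sec intervals.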
Test [10] concerns the target Muscarinic acetylcholine receptor M1 (Homo sapiens) (UniProt P11229). Briefly: Cholinergic receptor muscarinic 1 (CHRM1) small molecule agonists, cell-based qHTS assay (AID 1963589). Note: nearly all actives have a fitted effect of over 35% in size. Note: potency is the fitted concentration of half-maximal effect. An outline of the steps:
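Kinetic fluorescence (1 s intervals) of calcium-sensitive dye in human M1 CHO cells after compound addition; cells pre-incubated 18 h at 37 C/5% CO2 and dye-loaded 1 h.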

Test [11] in a line: cAMP Responsive Elements (CRE) small molecule antagonists, cell-based qHTS assay (AID 1963591; active = well fitted inhibition curve with a large enough effect in the signal ratio in the repeat runs, not every such curve was filed as active; the % refers to the signal ratio). In a few lines:
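Reporter line CRE-bla HEK 293T in dialyzed-FBS DMEM; cells preincubated 18 h, treated 3 h with compound plus NKH477 (0.25 uM final); LiveBLAzer FRET, 2 h RT.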

Test [12] deals with Beta-2 adrenergic receptor (Homo sapiens) (UniProt P07550). In words: Adrenergic beta2 receptor (ADRB2) small molecule antagonists, cell-based qHTS assay (AID 1963592). Note: series mostly up to about 92 µM; nearly all actives have a fitted effect of over 50% in size. In a few lines: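 Assay format: CHO-ADRB2 cells, 18-20hr seeding at 37C/5% CO2, then compound plus 1nM isoproterenol agonist mix for 0.5hr RT. Homogeneous time-resolved fluorescence cAMP detection after 1hr, expressed as 665/615 nm ratio.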

In test [13] the target is D(2) dopamine receptor (Homo sapiens) (UniProt P14416). Briefly: Dopamine D2 receptor (DRD2) small molecule agonists, cell-based qHTS assay (AID 1963594). Note: nearly all actives have a fitted effect of over 35% in size. An outline of the steps:
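HEK293 cells stably expressing human DRD2, pre-treated with PDE inhibitor Ro20-1724 (0.1 mM final) and compound 10 min at room temperature, then stimulated with NKH477 (200nM […]) for 30 min. cAMP read by HTRF (665/620 nm).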

Test [14] shares this target. In words: Dopamine D2 receptor (DRD2) small molecule antagonists, cell-based qHTS assay (AID 1963595; active = well fitted inhibition curve with a large enough effect in the signal ratio in the repeat runs, with a control signal flat; the % refers to the signal ratio). In a few lines: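 Human DRD2 antagonist qHTS measuring cAMP by HTRF. The cells are exposed to compound for 10 min, then to NKH477 (200 nM) and quinpirole (12 nM) for 30 min at RT, with Ro20-1724 (0.1 mM) present throughout.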
Test [15] can be described thus: p53 small molecule agonists, cell-based qHTS assay: qHTS cell viability counter screen (AID 1963581). Note: nearly all actives have a fitted effect of over 45% in size. In a few lines:
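qHTS counter screen: 16 h compound exposure at 37 C of p53RE-bla HCT-116 cells (4,000 per well, seeded 5 h prior), cell viability by ATP luminescence.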

Test [16] concerns the target Muscarinic acetylcholine receptor M1 (Homo sapiens) (UniProt P11229). In words: Cholinergic receptor muscarinic 1 (CHRM1) small molecule antagonists, cell-based qHTS assay (AID 1963588). Note: nearly all actives have a fitted effect of over 40% in size. In a few lines:
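Compounds were tested at 15 concentrations in three independent runs. Dye-loaded CHRM1-CHO cells were exposed 5 min at room temperature before stimulation by acetylcholine added at 50nM. Intracellular calcium was read kinetically on FDSS for 3 min.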

Test [17] in a line: cAMP Responsive Elements (CRE) small molecule agonists, cell-based qHTS assay (AID 1963590). In a few lines:
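Test agents in DMSO were incubated 3 h at 37 C/5% CO2 with CRE-bla HEK 293T cells seeded 18 h earlier; LiveBLAzer B/G FRET substrate was added and read after 2 h at room temperature.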

Test [18] concerns the target Beta-2 adrenergic receptor (Homo sapiens) (UniProt P07550). In words: Adrenergic beta2 receptor (ADRB2) small molecule agonists, cell-based qHTS assay (AID 1963593).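 Note: CHO cells stably overexpressing human ADRB2.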 In a few lines:
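CHO cells stably over-expressing ADRB2 were plated overnight at 37C, then dosed with compounds plus a stimulation mix containing 100uM IBMX and 25uM Ro-20-1724 for 0.5hr at room temperature. cAMP was measured by HTRF competition, 1hr.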

Test [19] in a line: p53 small molecule agonists, cell-based qHTS assay (AID 1963582; active = well fitted activation curve with a large enough effect in the signal ratio in the repeat runs, not every such curve was filed as active; the % refers to the signal ratio). An outline of the steps:
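Measured: fluorescence from cleaved LiveBLAzer substrate. System: p53RE-bla cells, 16 h compound treatment at 37 C, 2 h substrate step at room temperature.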

Molecules are shown by their SMILES. A number with no mark means an inactive call. Results filed as inconclusive are left out. Active and inactive are the calls of the source. Unless noted, calls come from the whole dose curve.

Chain of Muscarinic acetylcholine receptor M1 (Homo sapiens) (P11229 whole entry, looked up): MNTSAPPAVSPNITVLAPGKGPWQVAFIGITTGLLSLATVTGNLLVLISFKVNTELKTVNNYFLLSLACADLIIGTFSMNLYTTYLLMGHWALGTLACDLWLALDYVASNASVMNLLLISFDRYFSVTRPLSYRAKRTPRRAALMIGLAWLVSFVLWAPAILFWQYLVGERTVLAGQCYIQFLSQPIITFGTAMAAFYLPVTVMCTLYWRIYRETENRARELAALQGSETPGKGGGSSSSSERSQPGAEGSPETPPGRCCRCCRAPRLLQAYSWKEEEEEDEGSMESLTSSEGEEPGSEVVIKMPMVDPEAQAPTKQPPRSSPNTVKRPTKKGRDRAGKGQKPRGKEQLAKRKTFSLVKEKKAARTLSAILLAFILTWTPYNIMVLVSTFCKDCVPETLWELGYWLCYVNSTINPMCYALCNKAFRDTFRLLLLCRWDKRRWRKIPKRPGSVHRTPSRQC
Chain of D(2) dopamine receptor (Homo sapiens) (P14416 whole entry, looked up): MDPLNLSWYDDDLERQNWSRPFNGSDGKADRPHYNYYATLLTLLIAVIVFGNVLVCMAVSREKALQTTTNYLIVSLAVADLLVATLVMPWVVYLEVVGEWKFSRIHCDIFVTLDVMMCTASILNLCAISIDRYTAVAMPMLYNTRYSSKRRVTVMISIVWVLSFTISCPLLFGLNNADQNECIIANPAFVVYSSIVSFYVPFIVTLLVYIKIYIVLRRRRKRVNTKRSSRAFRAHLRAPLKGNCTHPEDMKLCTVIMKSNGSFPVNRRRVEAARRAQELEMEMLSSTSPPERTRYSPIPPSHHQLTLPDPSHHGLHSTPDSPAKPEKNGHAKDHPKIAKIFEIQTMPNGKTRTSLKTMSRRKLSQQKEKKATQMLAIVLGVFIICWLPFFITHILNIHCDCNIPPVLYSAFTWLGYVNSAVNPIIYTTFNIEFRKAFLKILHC
Chain of 5-hydroxytryptamine receptor 2A (Homo sapiens) (P28223 whole entry, looked up): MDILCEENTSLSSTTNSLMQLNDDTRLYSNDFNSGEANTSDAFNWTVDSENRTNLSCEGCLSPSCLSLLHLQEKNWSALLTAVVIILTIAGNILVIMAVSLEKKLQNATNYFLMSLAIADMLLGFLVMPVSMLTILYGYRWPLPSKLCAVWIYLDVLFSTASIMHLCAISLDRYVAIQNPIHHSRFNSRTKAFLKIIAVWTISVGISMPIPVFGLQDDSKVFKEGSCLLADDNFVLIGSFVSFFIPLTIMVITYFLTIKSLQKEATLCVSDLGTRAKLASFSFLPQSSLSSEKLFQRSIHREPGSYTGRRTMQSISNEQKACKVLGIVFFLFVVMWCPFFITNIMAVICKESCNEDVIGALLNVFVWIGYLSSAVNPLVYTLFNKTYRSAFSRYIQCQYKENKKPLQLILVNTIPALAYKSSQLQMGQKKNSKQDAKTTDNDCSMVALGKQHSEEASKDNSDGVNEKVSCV
Chain of Beta-2 adrenergic receptor (Homo sapiens) (P07550 whole entry, looked up): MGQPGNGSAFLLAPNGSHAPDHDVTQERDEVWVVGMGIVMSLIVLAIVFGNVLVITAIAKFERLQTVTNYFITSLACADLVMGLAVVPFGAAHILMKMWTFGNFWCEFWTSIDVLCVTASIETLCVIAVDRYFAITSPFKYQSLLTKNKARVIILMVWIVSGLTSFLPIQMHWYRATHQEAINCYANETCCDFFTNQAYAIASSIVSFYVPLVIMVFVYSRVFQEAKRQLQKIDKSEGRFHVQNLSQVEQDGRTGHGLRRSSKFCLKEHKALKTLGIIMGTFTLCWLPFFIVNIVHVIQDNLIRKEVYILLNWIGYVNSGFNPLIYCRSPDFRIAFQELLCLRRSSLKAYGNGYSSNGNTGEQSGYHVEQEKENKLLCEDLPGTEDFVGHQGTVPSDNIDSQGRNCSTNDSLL
Chain of Gonadotropin-releasing hormone receptor (Homo sapiens) (P30968 whole entry, looked up): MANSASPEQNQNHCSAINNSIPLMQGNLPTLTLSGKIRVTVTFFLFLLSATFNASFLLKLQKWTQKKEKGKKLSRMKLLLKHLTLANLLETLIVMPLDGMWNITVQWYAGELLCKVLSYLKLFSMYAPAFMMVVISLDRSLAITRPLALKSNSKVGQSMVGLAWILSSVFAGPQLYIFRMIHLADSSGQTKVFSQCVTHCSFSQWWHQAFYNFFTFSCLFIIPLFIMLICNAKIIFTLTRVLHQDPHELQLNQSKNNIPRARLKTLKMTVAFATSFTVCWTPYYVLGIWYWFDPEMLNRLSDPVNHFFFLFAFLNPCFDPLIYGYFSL
Chain of KiSS-1 receptor (Homo sapiens) (Q969F8 whole entry, looked up): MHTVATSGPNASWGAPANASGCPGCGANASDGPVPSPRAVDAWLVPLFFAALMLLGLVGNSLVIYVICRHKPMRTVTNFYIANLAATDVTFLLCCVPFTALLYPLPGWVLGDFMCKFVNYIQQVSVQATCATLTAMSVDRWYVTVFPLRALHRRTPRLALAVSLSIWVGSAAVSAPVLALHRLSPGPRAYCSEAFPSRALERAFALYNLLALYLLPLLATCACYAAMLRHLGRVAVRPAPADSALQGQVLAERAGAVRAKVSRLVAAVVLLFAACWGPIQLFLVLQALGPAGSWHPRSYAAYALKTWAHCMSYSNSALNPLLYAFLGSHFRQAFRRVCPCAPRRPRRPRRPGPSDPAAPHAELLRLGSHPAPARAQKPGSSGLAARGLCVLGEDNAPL

As for `CC(=O)c1ccc2c(c1)Cc1ccccc1-2`, the Potency result in [1], in test [2], in test [3], in [4], in test [5] and in test [6] was “inactive” throughout. In addition, the Potency entry in [7], in test [8], in test [9], in test [10], in test [11] and in test [12] was “inactive” in each case. For the same molecule, the Potency entry in test [13] and in [14] was “inactive” each time.

As to `Cc1nc2c([nH]1)c(=O)n(C)c(=O)n2Cc1ccco1`, the Potency entry in test [1], in test [2], in test [3], in [4], in [5] and in [6] was “inactive” each time. In addition, the Potency result in test [7], in test [15], in test [16], in test [10], in [11] and in [12] was “inactive” each time. In test [14], the Potency entry is “inactive”.

In the case of `O=C(O)c1cccnc1Nc1cccc(C(F)(F)F)c1`, the Potency entry in [1], in test [3], in test [4], in [5], in [6] and in [7] was “inactive” in each case. The Potency result in test [15], in test [11], in test [12], in test [13] and in test [14] was “inactive” throughout. In addition, the Potency in test [2] was 23.7 µM (active).

In the case of `Cc1ccc(OC(=O)CC(C)C)cc1`, the Potency entry in [1], in test [2], in test [3], in test [4], in test [5] and in test [6] was “inactive” each time. The Potency entry in [7], in [8], in [9], in test [16], in [10] and in [17] was “inactive” throughout. Also, the Potency result in test [11], in test [12], in [18], in [13] and in test [14] was “inactive” throughout.

In the case of `COc1ccnc(CS(=O)c2nc3cc(OC(F)F)ccc3[nH]2)c1OC` (stereo not drawn), the Potency entry in test [1], in [2], in test [3], in test [4], in test [5] and in test [6] was “inactive” each time. The Potency result in test [7], in test [15], in test [17], in test [12], in test [18] and in test [13] was “inactive” each time. Also, the Potency entry in test [14] is “inactive”.

Consider `C=CCc1cc(S(=O)(=O)c2ccc(O)c(CC=C)c2)ccc1O`, for which the Potency in test [1] is 61.1 µM (active). Also, the Potency entry in test [2], in test [3], in [4], in [5], in [6] and in [7] was “inactive” in each case. In addition, the Potency entry in test [8], in test [9], in test [16], in test [10], in test [17] and in [12] was “inactive” throughout. Besides, the Potency result in [13] and in test [14] was “inactive” in each case.

Take `Cc1c(-c2ccccc2)oc2c(C(=O)OCCN3CCCCC3)cccc2c1=O`: the Potency entry in test [1], in test [2], in [3], in test [4], in [5] and in test [6] was “inactive” in each case. Besides, the Potency entry in [7], in test [15], in [11], in test [12], in test [18] and in test [13] was “inactive” each time.

On to `O=c1[nH][nH]c2ccccc12`, for which the Potency result in test [1], in test [3], in [4], in [5], in test [6] and in test [7] was “inactive” throughout. For the same molecule, the Potency entry in test [8], in test [9], in [16], in [10], in [11] and in test [12] was “inactive” throughout. Also, the Potency entry in test [18], in test [13] and in test [14] was “inactive” throughout. In addition, the Potency in [2] is 62.3 µM (active).

`CC(C)C(=O)OCCc1ccccc1`: the Potency result in test [1], in [2], in test [3], in test [4], in [5] and in test [6] was “inactive” throughout. In addition, the Potency entry in [7], in [8], in test [9], in [16], in test [10] and in [17] was “inactive” throughout. The Potency entry in [11], in test [12], in [18], in test [13] and in test [14] was “inactive” each time.

Consider `Cn1c(=O)c2c(ncn2CC2OCCO2)n(C)c1=O`, for which the Potency result in test [1], in test [2], in [3], in test [4], in test [5] and in [6] was “inactive” throughout. Also, the Potency entry in test [7], in test [15], in test [17], in test [11], in [12] and in [18] was “inactive” in each case. For the same molecule, the Potency entry in test [13] and in test [14] was “inactive” throughout.

Take `COc1cc(-c2ccc(=O)[nH]n2)ccc1OC(F)F`: the Potency result in [1], in test [2], in test [3], in [4], in [5] and in [6] was “inactive” in each case. Besides, the Potency result in [7], in test [19], in test [16], in test [11], in [12] and in test [18] was “inactive” in each case. The Potency entry in [13] and in test [14] was “inactive” each time. Further, in [10], the Potency was 0.0038 µM (active).

In the case of `COc1cc(NCc2ccc3nc(N)nc(N)c3c2C)cc(OC)c1OC`, the Potency entry in [1], in test [2], in test [3], in [4], in test [5] and in test [6] was “inactive” each time. Besides, the Potency result in test [7], in test [8], in test [9], in test [16], in test [10] and in [12] was “inactive” each time. Moreover, the Potency entry in test [18] and in test [14] was “inactive” in each case.

Turning to `CCCOC(OCCC)OCCC`, the Potency result in test [1], in test [2], in test [3], in test [4], in [5] and in test [6] was “inactive” each time. Further, the Potency entry in test [7], in test [8], in [9], in [16], in test [10] and in [17] was “inactive” each time. For the same molecule, the Potency result in [11], in test [12], in test [18] and in [14] was “inactive” throughout.

The values above are taken from PubChem BioAssay (Tox21).
